These results are taken from PubChem BioAssay (Tox21).

“And” between values parts separate entries of the source, which are not always exact repeats. Identical values can stand only once. Records with an inconclusive call do not appear. Some compounds were tested as several samples or in several runs, with calls that do not always agree. The source made the active and inactive calls. Unless noted, calls come from the whole dose curve; as a rule, active = well fitted curve in the direction sought with a large enough effect in the repeat runs; inconclusive = weak or mixed curves; inactive = no such curve, though single readings can be large; an effect the other way counts as inactive or inconclusive.

The nature of assay [1]: qHTS assay to identify small molecule antagonists of the glucocorticoid receptor (GR) signaling pathway - cell viability counter screen (AID 720693). Note: nearly all actives have a fitted effect of over 55% in size. Background: In qHTS, concentration-response curves come from the screen itself.
Assay [2] is described as follows: qHTS assay for identifying genotoxic compounds that show differential cytotoxicity against isogenic chicken DT40 cell lines with known DNA damage response pathways - wild type cell line (AID 743012). Note: nearly all actives have a fitted effect of over 60% in size. Note: potency is the fitted concentration of half-maximal effect. The essentials:
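300 wt DT40 cells/well; cpd (DMSO) pintool-transferred after ~0.5 h at 37 C/5% CO2; 40 h incubation; CellTiter-Glo added, 30 min RT; luminescence read.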

Assay [3] is described as follows: qHTS assay for identifying genotoxic compounds that show differential cytotoxicity against isogenic chicken DT40 cell lines with known DNA damage response pathways - Rev3 mutant cell line (AID 743014). Note: nearly all actives have a fitted effect of over 55% in size. Note: potency is the fitted concentration of half-maximal effect.
Assay [4] in a line: qHTS assay for identifying genotoxic compounds that show differential cytotoxicity against isogenic chicken DT40 cell lines with known DNA damage response pathways - Rad54/Ku70 mutant cell line (AID 743015). Note: nearly all actives have a fitted effect of over 60% in size. Note: potency is the fitted concentration of half-maximal effect.
A short description of assay [5]: qHTS assay to identify small molecule antagonists of the androgen receptor (AR) signaling pathway - cell viability counter screen (AID 743033; note: nearly all actives have a fitted effect of over 45% in size; note: potency is the fitted concentration of half-maximal effect).
A short description of assay [6]: qHTS assay to identify small molecule antagonists of the androgen receptor (AR) signaling pathway using the MDA cell line - cell viability counter screen (AID 743041; note: nearly all actives have a fitted effect of over 45% in size; note: potency is the fitted concentration of half-maximal effect). An outline of the steps: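 In this qHTS counter assay, fluorescence intensity after CellTiter-Fluor addition indicated viability of MDA-kb2 AR-luc cells given compounds and R1881 for 16 h at 37C.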

Assay [7] in a line: qHTS assay to identify small molecule antagonists of the thyroid receptor (TR) signaling pathway - cell viability counter screen (AID 743064). Note: nearly all actives have a fitted effect of over 50% in size. Note: potency is the fitted concentration of half-maximal effect. An outline of the steps: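 Viability of T3-stimulated (1 nM final) GH3.TRE-Luc cells is measured by CellTiter-Fluor fluorescence after 23.5 h compound exposure at 37 °C plus 30 min reagent incubation.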
In assay [8] the target is Androgen receptor (Homo sapiens) (UniProt P10275). In words: qHTS assay to identify small molecule antagonists of the androgen receptor (AR) signaling pathway (AID 743035; active = well fitted inhibition curve with a large enough effect in the signal ratio in the repeat runs, not every such curve was filed as active; the % refers to the signal ratio). The essentials:
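In this cell-based reporter screen, compounds were tested in concentration series against R1881-activated HEK293 cells expressing beta-lactamase under UAS control; after 16 h at 37C, FRET substrate was added and fluorescence read 2 h later.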

The target is the same in assay [9]. In words: qHTS assay to identify small molecule agonists of the androgen receptor (AR) signaling pathway (AID 743036; active = well fitted activation curve with a large enough effect in the signal ratio in the repeat runs, with a control signal flat, not every such curve was filed as active; the % refers to the signal ratio). An outline of the steps:
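Screening used 2,000 AR-bla HEK293 cells per well, treated 16 h at 37C with test compounds in DMSO alongside positive and DMSO-only controls; beta-lactamase activity was then read by LiveBLAzer B/G FRET fluorescence after 2 h at room temperature.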

For assay [10] the target is unchanged. In words: qHTS assay to identify small molecule agonists of the androgen receptor (AR) signaling pathway using the MDA cell line (AID 743040; note: nearly all actives have a fitted effect of over 20% in size). The settings on record: MDA-kb2 AR-luc cells, MMTV luciferase, 16 h, stronger effect = higher value. An outline of the steps:
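Cell-based luciferase reporter: MDA-kb2, MMTV promoter (AR + GR response elements). 16 h compound exposure at 37C; ONE-Glo, 30 min RT, luminescence.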
% is set by controls: 0 for no effect and ±100 for the full control effect.

Androgen receptor (Homo sapiens), sequence (P10275 whole entry, looked up): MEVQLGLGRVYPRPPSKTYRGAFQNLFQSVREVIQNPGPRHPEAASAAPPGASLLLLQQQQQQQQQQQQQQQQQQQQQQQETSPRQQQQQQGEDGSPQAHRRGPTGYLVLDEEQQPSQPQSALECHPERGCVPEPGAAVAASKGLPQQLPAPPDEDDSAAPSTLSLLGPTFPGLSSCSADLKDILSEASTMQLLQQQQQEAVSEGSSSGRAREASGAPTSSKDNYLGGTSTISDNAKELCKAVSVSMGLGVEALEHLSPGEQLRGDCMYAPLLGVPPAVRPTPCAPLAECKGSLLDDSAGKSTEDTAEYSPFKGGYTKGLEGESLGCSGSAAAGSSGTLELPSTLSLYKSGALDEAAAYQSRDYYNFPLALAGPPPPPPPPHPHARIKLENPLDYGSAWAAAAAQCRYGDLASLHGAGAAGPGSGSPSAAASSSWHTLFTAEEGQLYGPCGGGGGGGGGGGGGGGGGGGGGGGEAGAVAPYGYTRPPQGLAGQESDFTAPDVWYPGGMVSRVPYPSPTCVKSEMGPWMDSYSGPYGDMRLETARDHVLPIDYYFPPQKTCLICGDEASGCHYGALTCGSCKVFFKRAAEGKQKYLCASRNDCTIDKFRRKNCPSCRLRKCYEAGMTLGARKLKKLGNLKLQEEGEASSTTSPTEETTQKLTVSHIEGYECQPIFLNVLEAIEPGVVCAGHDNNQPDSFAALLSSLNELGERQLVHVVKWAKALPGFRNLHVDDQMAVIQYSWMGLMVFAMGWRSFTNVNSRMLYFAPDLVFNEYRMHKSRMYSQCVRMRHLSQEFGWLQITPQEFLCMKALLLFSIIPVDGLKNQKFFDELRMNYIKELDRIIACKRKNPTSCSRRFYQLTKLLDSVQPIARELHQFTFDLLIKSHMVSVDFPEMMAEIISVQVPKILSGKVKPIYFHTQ

For the compound `Nc1cccc(N)n1`, the Potency result in [1], in assay [2], in assay [3], in assay [4], in [5] and in [6] was “inactive” in each case. Moreover, the Potency result in assay [7] is “inactive”.
Turning to `CN1Cc2c(N)cccc2C(c2ccccc2)C1` (stereo not drawn), the Potency result in assay [1], in assay [2], in [5], in assay [6] and in assay [7] was “inactive” in each case. Also, the Potency result in assay [3] was “inactive and 61.1 µM (active)”; in [4] it was “inactive and 54.5 µM (active)”.
As to `c1cnc2c(c1)ccc1cccnc12`, in [1], the Potency result was “inactive”. The Potency was 3.09 µM (active) and 1.54 µM (active) and 3.86 µM (active) in [2]; 1.38 µM (active) and 1.22 µM (active) and 2.43 µM (active) in [3]; 1.38 µM (active) and 686 nM (active) and 1.54 µM (active) in assay [4]; 4.9 µM (active) in assay [5]; 49 µM (active) and 30.6 µM (active) in assay [6]; 7.77 µM (active) and 6.86 µM (active) and 15.4 µM (active) in assay [7].
On to `CCCOC(=O)NCCCN(C)C`, for which the Potency result in assay [1], in assay [2], in assay [3], in assay [4], in assay [5] and in assay [6] was “inactive” each time. Moreover, the Potency result in [7] was “inactive”.
`COC(=O)CCCCC(=O)OC`: the Potency entry in [1], in [2], in assay [3], in [4], in assay [5] and in assay [6] was “inactive” each time. For the same compound, the Potency entry in assay [7] is “inactive”.
Take `COc1cc(NC(=O)CC(C)=O)c(OC)cc1Cl`: the Potency entry in assay [1], in [2], in [3], in assay [4], in [5] and in assay [6] was “inactive” throughout. Besides, in assay [7], the Potency result is “inactive”.
Regarding `NCCNCCNCCN`, the Potency result in assay [1], in assay [2], in assay [3], in [4], in [5] and in [6] was “inactive” throughout. Also, in assay [7], the Potency entry was “inactive”.
With `OC[C@H]1O[C@@H](Oc2ccc(O)cc2)[C@H](O)[C@@H](O)[C@@H]1O`, the Potency entry in assay [1], in assay [2], in [4], in [5], in assay [6] and in assay [7] was “inactive” each time. For the same compound, the Potency result in assay [3] was “inactive and 30.6 µM (active)”.
For the compound `Brc1ccc(Oc2ccc(Br)cc2)cc1`, the Potency entry in assay [1], in [2], in assay [3], in assay [4], in assay [5] and in assay [6] was “inactive” throughout. In addition, the Potency entry in assay [7] is “inactive”.
For `O=C1OC(=O)c2c(Cl)c(Cl)c(Cl)c(Cl)c21`, the Potency result in assay [1], in [2], in [3], in [4], in assay [5] and in assay [6] was “inactive” in each case. In addition, the Potency result in [7] was “inactive”.
`COCN(COC)c1nc(N(COC)COC)nc(N(COC)COC)n1`: the Potency entry in assay [1], in assay [2], in assay [3], in assay [4], in assay [5] and in [6] was “inactive” each time. Also, the Potency result in [7] was “inactive”.
For `C=CC(C)(C)C`, the Potency result in [1], in assay [2], in assay [3], in assay [4], in assay [5] and in [6] was “inactive” in each case. In assay [7], the Potency entry is “inactive”.
Regarding `CC1(C)C(=O)N(Cl)C(=O)N1Cl`, the Potency result in assay [1], in [2], in [3], in assay [4], in [5] and in assay [6] was “inactive” in each case. The Potency result in assay [7] was “inactive”.
As to `Cc1ccccc1Cl`, the Potency result in assay [2], in [3], in assay [4], in assay [5], in assay [8] and in assay [9] was “inactive” throughout. In addition, the Potency result in assay [6] and in assay [7] was “inactive” each time. Moreover, the activity change in assay [10] (at 70.3 µM (top of the series)) is -0.0268% (inactive); in assay [10] (at 95 µM (top of the series)), -0.806% (inactive).
Turning to `C[n+]1ccn(CCO)c1`, the Potency result in assay [1], in [2], in assay [3], in [4], in assay [5] and in [6] was “inactive” each time. In assay [7], the Potency result was “inactive”.
Consider `CCc1cccc(CC)c1N`, for which the Potency result in [2], in assay [3], in assay [4], in assay [5], in assay [8] and in assay [9] was “inactive” each time. Also, the Potency result in [6] was “inactive”. The activity change was 0.738% (inactive) in assay [10] (at 70.3 µM (top of the series)) and 0.21% (inactive) in [10] (at 95 µM (top of the series)).
Take `COc1c2ccoc2cc2oc(=O)ccc12`: the Potency result in assay [1], in assay [2], in assay [3], in [4], in [5] and in assay [6] was “inactive” throughout. In addition, the Potency result in assay [7] was “inactive”.
For the compound `CC(=O)C(C)C`, the Potency result in assay [1], in assay [2], in assay [3], in assay [4], in [5] and in assay [6] was “inactive” each time. In assay [7], the Potency entry is “inactive”.
With `CC(=O)OC[C@H]1O[C@@](COC(C)=O)(O[C@H]2O[C@H](COC(C)=O)[C@@H](OC(C)=O)[C@H](OC(C)=O)[C@H]2OC(C)=O)[C@@H](OC(C)=O)[C@@H]1OC(C)=O`, the Potency result in [1], in [2], in assay [3], in assay [4], in [5] and in assay [6] was “inactive” throughout. Besides, the Potency entry in [7] is “inactive”.
Consider `CCCCCCCCO`, for which the Potency entry in assay [1], in assay [2], in [3], in assay [4], in assay [5] and in assay [6] was “inactive” in each case. In addition, the Potency result in assay [7] is “inactive”.
In the case of `CS(=O)(=O)c1ccc(Cl)cc1`, the Potency result in assay [1], in assay [2], in [3], in [4], in [5] and in assay [6] was “inactive” throughout. Also, the Potency entry in assay [7] is “inactive”.
As for `CC(=O)Nc1ccc(CC(=O)O)cc1`, the Potency result in assay [1], in [2], in assay [3], in assay [4], in [5] and in assay [6] was “inactive” in each case. Further, in [7], the Potency result is “inactive”.
For the compound `Cc1ccc(C)c(S(=O)(=O)O)c1`, the Potency entry in assay [2], in assay [3], in [4], in assay [5], in [6] and in [7] was “inactive” each time.
In the case of `CCCCCCCCCCCC(=O)N(C)CC(=O)O`, the Potency in assay [3] and in assay [4] was 66.4 µM (active) each time. Moreover, the activity, negative = cytotoxicity in [3] is 3.78% [at 8.53 µM] (inactive). The results for the activity change, negative = cytotoxicity in assay [4] and in assay [5] were -12.4% [at 8.55 µM] (inactive) and 1.79% [at 7.04 µM] (inactive), respectively. Further, the Potency entry in assay [6] is “inactive”. Further, the activity change, negative = cytotoxic in assay [7] was 15.6% [at 8.44 µM] (inactive).
Take `O=c1c(O)c(-c2ccc(O)c(O)c2)oc2cc(O)cc(O)c12`: the Potency in [3] is 54.5 µM (active) and 27.5 µM (active) and 61.1 µM (active); in assay [4], 30.7 µM (active) and 24.5 µM (active) and 61.1 µM (active); in assay [7] it was “inactive and 30.9 µM (active)”. Also, the Potency entry in [5] and in assay [6] was “inactive” throughout.
Consider `Oc1ccc(Cc2ccccc2O)cc1`, for which the Potency result in assay [2], in assay [3], in assay [4], in assay [5], in assay [6] and in [7] was “inactive” in each case.
As for `CCn1cc(C(=O)O)c(=O)c2cc3c(cc21)OCO3`, the Potency entry in assay [2], in assay [3], in [4], in [5], in assay [6] and in assay [7] was “inactive” throughout.
In the case of `CCCOCC(C)O` (stereo not drawn), the Potency result in [2], in assay [3], in assay [4], in assay [5], in [8] and in assay [9] was “inactive” in each case. Moreover, the Potency entry in assay [6] and in assay [7] was “inactive” each time. Moreover, the activity change in [10] (at 70.3 µM (top of the series)) was -0.141% (active) and -0.54% (inactive).
